In the library only some 3.9% were active in any assay of this set; here they are far more common.
HIF-2a block: blocks HIF-2a reporter activity; 786-0 RCC cells HIF-2a reporter, luciferase luminescence, overnight; inhibition, % at 18.8 µM; hit rate 0.72% among 360,000; AID 624352;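 active = inhibition of the luminescence signal of 40% or more relative to plate controls, in a single-dose primary screen at 18.75 µM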
Peg3 promoter: inhibitors of Peg3 promoter; HeLa PEG-Prom luciferase reporter, luminescence, overnight; inhibition, % at 20 µM; hit rate 1.7% among 360,000;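 active = inhibition of at least 50% at 20 µM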
CF NFkB inh: inhibitors of cystic fibrosis induced NF-kB; inhibition, % at 5 µM; AID 588850; hit rate 0.86% among 360,000; KKLEB NF-kB-GFP reporter, PAF-induced, GFP fluorescence overnight;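 active = at least 50% inhibition at 5 µM, scaled per plate between neutral and stimulator controls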;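 note: PAF is a Pseudomonas aeruginosa culture filtrate used as stimulus; plate controls were PAF-stimulated DMSO wells for no effect and unstimulated DMSO wells for full effect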
TWEAK-Fn14 inh: TWEAK-Fn14 signaling inhibition; TWEAK-stimulated Fn14 reporter cells, luciferase luminescence, 8 h; inhibition, % at 10 µM; hit rate 2% among 360,000; in the data active = inhibition above about 50%
KKLEB tox: counter-screen for CF NF-kB inhibitors: cytotoxicity | KKLEB CF airway cells viability, ATPlite luminescence, overnight; active compounds read low; cells stimulated with P. aeruginosa culture filtrate | activity change (cytotoxicity), % at 5 µM | hit rate 0.36% among 360,000 | AID 602141;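 active = corrected activity change at or below -50% at 5 µM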
TROY signal inh: blocks TROY-dependent signaling in reporter cells; hit rate 0.98% among 360,000; Q293 LMP1-TROYcd NF-kB luciferase reporter, 4 h; inhibition, % at 10 µM;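 active = compounds whose plate-normalised and pattern-corrected inhibition of the luciferase reporter signal at the single screening dose is 50% or more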
Numbers without * were called inactive; x = not tested or not shown.

SMILES | HIF-2a block | Peg3 promoter | CF NFkB inh | TWEAK-Fn14 inh | KKLEB tox | TROY signal inh
CCN(Cc1cc(=O)n2ccsc2n1)c1cccc2ccccc12 | 6 | 16 | 23 | 97* | -15 | 64*
O=C1C=C(Nc2ccccc2)c2ccccc2C1=O | 15 | 24 | 72* | -2 | -25 | -1
N#Cc1cccnc1N1CCN(C(=O)c2[nH]c(C(F)(F)F)nc2-c2ccccc2)CC1 | 6 | 3 | -18 | -6 | -2 | -14
CCOC(=O)c1sc(NC(=O)CCCCCN2C(=O)c3cccc4cccc(c34)C2=O)nc1C | 4 | 41 | 39 | -18 | -53* | -25
CCC(CC)c1nnc(NC(=O)c2cccc(S(=O)(=O)N3CCc4ccccc43)c2)s1 | 3 | 9 | 5 | 41 | -1 | 39
c1ccc2c(c1)OCC(CNc1ncnc3sccc13)O2 (centres undefined) | -63 | -32 | 23 | 51* | 0 | 0
O=C(O)c1ccccc1C(=O)N1CCN(S(=O)(=O)c2cccc(C(F)(F)F)c2)CC1 | 18 | 15 | -4 | 18 | 5 | 4
COc1ccc(/C=C/C(=O)c2ccc(NC3=NCCCS3)cc2)cc1OC | 27 | 16 | 29 | 72* | -19 | 29
COc1ccc2oc(C(=O)NCCc3ccccc3)c(C)c2c1 | 8 | -19 | 8 | 82* | -38 | 70*
COc1ccc(NS(=O)CCCc2ccccc2)cc1 (centres undefined) | -43 | -45 | 0 | 54* | 11 | 42
COc1ccc(/C=C2\SC(=S)N(CCCC(=O)N3CCN(C)CC3)C2=O)cc1 | 45* | -25 | -8 | -13 | 0 | -31
c1ccc2c(c1)nc(Nc1ccc(N3CCCCC3)cc1)c1nncn12 | -95 | -52 | -10 | 51* | -6 | 36
COc1cc(/C=N/NC(=O)c2nnn(-c3nonc3N)c2C(C)C)ccc1OCc1ccccc1 | -10 | -96 | -29 | 62* | 1 | 37
S=C(NCC1CCCO1)N1CCN(c2nc(-c3ccc(Cl)cc3)cs2)CC1 (centres undefined) | -11 | 20 | -9 | 64* | -3 | 26
O=C(CNC(=O)c1ccccc1F)c1ccccc1 | -172 | -154 | 0 | 62* | 13 | -13
O=c1c2ccccc2oc2c1ccc1ccccc12 | -195 | -294 | -61 | -43 | 13 | -97
O=[N+]([O-])c1ccc(O)c(/C=N/Nc2ccccn2)c1 | -100 | 33 | 69* | -26 | -65* | 16
O=C(NC(=S)Nc1nc2ccccc2s1)c1ccco1 | -215 | -275 | -27 | 29 | -10 | 11
COc1ccc(CN2C(=O)/C(=C/c3ccncc3)SC2=S)cc1 | 43* | 67* | 45 | 12 | -18 | -6
CCOc1ccc(CN2CCCC(CO)(Cc3ccc(F)cc3)C2)cc1 (centres undefined) | 20 | 10 | 6 | -11 | -3 | 11
C=CCC[C@H](Cc1ccc(F)cc1)C(=O)OC[C@H](Cc1c[nH]c2ccccc12)NC(=O)[C@H](CC=C)CC(=O)N(CCO)Cc1ccccc1 | -2 | 45 | 30 | 57* | -13 | 33
CC(=O)Nc1ccc(NC(=O)C2CCC(N3C(=O)C4C5C=CC(C6CC56)C4C3=O)CC2)cc1 (centres undefined) | 3 | 23 | 2 | -29 | -7 | -7
C[n+]1cccc(C(=O)NNC(=O)C23CC4CC(CC(C4)C2)C3)c1 | 20 | 11 | 11 | 1 | 10 | 52*
O=C(Nc1nc2ccccc2[nH]1)c1ccccc1OC(F)F | -56 | -104 | -8 | 64* | -11 | 27
CN(CC(O)COCc1ccccc1F)C1CCCCC1 (centres undefined) | -59 | 2 | -9 | 64* | 8 | 5
SMILES | HIF-2a block | Peg3 promoter | CF NFkB inh | TWEAK-Fn14 inh | KKLEB tox | TROY signal inh
COc1ccc(C(=O)CCNc2ccc3c(c2)OCCO3)cc1 | -126 | -139 | 21 | -14 | -12 | -14
CC1C(=O)C(C)C(c2cc(Cl)ccc2O)NC1c1cc(Cl)ccc1O (centres undefined) | 35 | 47 | 14 | 13 | -10 | 39
O=C(O)C1=C(C2CCCCC2)C(=O)c2ccccc21 | 10 | 10 | -34 | 12 | 17 | 1
COc1ccc(-n2c(Cc3cc(=O)[nH]c(=O)[nH]3)nnc2SCC(=O)N2CCC(C)CC2)cc1 | 15 | -4 | -8 | 11 | -5 | -5
CC(C)c1ccc(S(=O)(=O)c2cc3cc(Br)ccc3oc2=O)cc1 | 14 | 88* | 37 | 54* | -25 | -7
CN(c1cccc(NS(=O)(=O)c2cccs2)c1)S(C)(=O)=O | 21 | 12 | -5 | -9 | 0 | -2
COc1ccc(C(=O)C=Cc2ccc(OCc3ccccc3)c(OC)c2)cc1OC | 21 | 80* | 0 | 29 | -16 | -12
O=S(=O)(c1ccccc1)n1ccc2cccnc21 | 26 | 10 | 9 | -1 | -6 | 3
Cn1cccc1-c1cc(C(=O)N/N=C/c2ccccc2Cl)[nH]n1 | -303 | -273 | 0 | 5 | -14 | -16
COc1cc(OC)c(C(=O)C=Cc2ccc(OC)c(OC)c2)c(OC)c1 | 37 | 16 | 35 | -6 | -13 | 8
Cn1cc(CN2CCC(C(=O)NC(c3ccc(-c4ccccc4)cc3)c3cnccn3)CC2)c2ccccc21 (centres undefined) | -30 | 107* | 38 | -22 | -28 | 7
CCNC(=O)c1cc2c(=O)n3cccc(C)c3nc2n(CCc2ccccc2)c1=N | 14 | 8 | -61 | -94 | -9 | -44
CN(/N=C/c1cc(Br)cc(Br)c1O)c1cccc(C(F)(F)F)n1 | 13 | 57* | 46 | 20 | -12 | 23
CCN(CC)CCn1c(=N)n(CC(O)COc2cccc(C)c2)c2ccccc21 (centres undefined) | 18 | 58* | -2 | -25 | -18 | -17
